Assay results taken from the supplement of paper PMC9334596.
“And” between values parts separate entries of the source, which are not always exact repeats. Identical values can stand only once. Over roughly 5,300 compounds, “PER2::LUC luminescence relative to vehicle control” has its median near 0.96; the highest 2% begin near 1.3. The entries come from a sample that favours the highest values as a whole.

System: mPer2Luc MEF
Test: PER2::LUC luminescence relative to vehicle control (fold of vehicle); higher = higher PER2::LUC reporter signal
Settings: 10 µM
Procedure, shortened: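 Mouse embryonic fibroblasts carrying the mPer2Luc reporter were seeded at ~3000 cells per well in 384-well plates, 48 h before compounds from commercial libraries were added at 10 μM. Cells were grown in DMEM with 10% FBS at 37 °C and 5% CO2. Luminescence was read with the ONE-Glo luciferase assay system 24 h and 30 h after treatment, followed by an alamarBlue viability assay. The value is PER2::LUC luminescence as fold of vehicle control.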

Compound	PER2::LUC luminescence (time after treatment 24 h)	PER2::LUC luminescence (time after treatment 30 h)
CC(C)=CCc1c(O)ccc(C(=O)/C=C/c2ccc(O)cc2)c1O	0.904	0.903
CCNCCNC(=O)c1c(C)[nH]c(/C=C2\C(=O)Nc3ccc(F)cc32)c1C	0.42	0.619
CCC(=O)O[C@]1(C(=O)CCl)[C@@H](C)C[C@H]2[C@@H]3CCC4=CC(=O)C=C[C@]4(C)[C@@]3(F)[C@@H](O)C[C@@]21C	0.711	1.08
COc1ccc(-c2cc(=O)c3c(OC)c(OC)c(OC)c(OC)c3o2)cc1OC	0.626	0.784
CCCCCCCCCCCCCCCC(=O)OC/C=C(C)/C=C/C=C(C)/C=C/C1=C(C)CCCC1(C)C	0.929 and 0.69	0.976 and 0.869
CCOc1ccc(C(=O)c2ccc(OC)c(O)c2O)cc1	0.983	0.916
CCOc1ccc2nc(S(N)(=O)=O)sc2c1	1.19	1.28
CN1C(=O)C[C@H](C(=O)O)[C@H]1c1cccnc1	1.08	1.07
CN(C)CC1CCC2=C(C1=O)C(c1ccc(Cl)c(Cl)c1)C1=C(CCC(CN(C)C)C1=O)O2 (stereo not drawn)	1.15	1.08
CS(=O)(=O)c1ccc(C(=O)Nc2ccc(Cl)c(-c3ccccn3)c2)c(Cl)c1	1.17	1.14
OC[C@H]1O[C@@H](n2cnc3c(N[C@H]4CCC[C@@H]4O)ncnc32)[C@@H](O)C1O (stereo partly drawn)	1.25	0.88
Cc1cc2sc(NC(=O)Cc3ccccc3)nc2cc1Cl	1.02	1.38
OC[C@H]1O[C@@H](n2cnc3c(Nc4ccccc4)ncnc32)[C@H](O)[C@@H]1O	1.41	1.13
C/C1=C2N=C(/C=C3N=C(/C(C)=C4\[N-]C(C(CC(N)=O)C4(C)CCC(=O)NCC(C)OP(=O)([O-])OC4C(CO)OC(n5cnc6cc(C)c(C)cc65)C4O)C4(C)N=C1C(CCC(N)=O)C4(C)CC(N)=O)C(CCC(N)=O)C\3(C)C)C(CCC(N)=O)C/2(C)CC(N)=O.[CH3-].[Co+3] (stereo not drawn)	1.07	1.03
CC(C)C[C@H](NC(=O)[C@H](CCC(N)=O)NC(=O)[C@H](CCCCN)NC(=O)[C@H](CCC(N)=O)NC(=O)[C@@H](N)CCC(=O)O)C(=O)N[C@@H](CCC(N)=O)C(=O)O	1.03	0.938
CC(C)(C)c1ccc(S(=O)(=O)Nc2ccc(-n3ccnc3)cc2)cc1	1.15	1.26
Cn1nnnc1SCC1=C(C(=O)O)N2C(=O)[C@@H](NC(=O)C(OC=O)c3ccccc3)[C@H]2SC1 (stereo partly drawn)	0.605	0.705
Cc1occc1C(=O)n1ccnc1	0.986	0.971
OC[C@H]1O[C@H](O[C@H]2C(O)[C@@H](O)[C@@H](OC[C@H]3O[C@@H]4O[C@H]5[C@H](O)[C@@H](O)[C@@H](O[C@H]6[C@H](O)[C@@H](O)[C@@H](O[C@H]7[C@H](O)[C@@H](O)[C@@H](O[C@H]8[C@H](O)[C@@H](O)[C@@H](O[C@H]9[C@H](O)[C@@H](O)[C@@H](O[C@H]%10[C@H](O)[C@@H](O)[C@@H](O[C@H]3[C@H](O)[C@H]4O)O[C@@H]%10CO)O[C@@H]9CO)O[C@@H]8CO)O[C@@H]7CO)O[C@@H]6CO)O[C@@H]5CO)O[C@@H]2CO)[C@H](O)[C@@H](O)[C@@H]1O (stereo partly drawn)	1.08	1.06
NS(=O)(=O)c1ccc(C(=O)O)cc1	0.746	1.06
CCOC(=O)C1=Cc2ccc(C(F)(F)C(F)(F)F)cc2N=C(N)C1	1.07	1.05
C[C@H]1CCN(C(=O)CC#N)C[C@H]1N(C)c1ncnc2[nH]ccc12	1	1.02
O=C(Nc1ccc(Cl)cc1CN1C(=O)c2ccccc2C1=O)c1ccccc1O	1.03	1.02
O=C[C@H](O)[C@@H](O)[C@H](O)CO (racemic)	0.94	1.06
CC(C(=O)O)c1ccc(N2Cc3ccccc3C2=O)cc1 (stereo not drawn)	1.02	1.34
CCOC(=O)c1sc(NC(=O)[C@H](C(C)C)n2c(=O)[nH]c3ccccc3c2=O)nc1C	1.02	0.987
NS(=O)(=O)c1ccc(-c2c(-c3ccccc3)noc2C(F)F)cc1	1.04	1
CC12CCc3occc3C1CCC13CC(=O)C(CCC12)C3 (stereo not drawn)	0.996	0.94
Cc1cccc(C#Cc2ccccc2)n1	1.56 and 1.59 and 1.5	1.16 and 1.75 and 1.47
